Screening results as filed in PubChem BioAssay.
The list is not random: actives were taken first. Their share in the collection is about 15%.
12-LOX inh = Primary qHTS assay for inhibitors of human arachidonate 12S-lipoxygenase (ALOX12): Round 2. 1.1% of 580,000 active. Potency, µM (top dose mostly 108 µM), without a hit: top-dose activity change, negative = inhibition, hits mostly inhibitors. AID 1671190, 2021. purified 12hLO, xylenol orange hydroperoxide absorbance. Polyunsaturated fatty acid lipoxygenase ALOX12 (Homo sapiens), P18054
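Purified human 12hLO (150 nM final) in 25 mM Hepes, 0.01% Triton X-100, pH 7.0 was preincubated 15 min at room temperature with compound. Then 40 uM arachidonic acid was added, 30 min. Hydroperoxide was read by Fe-XO absorbance ratio 573/405 nm.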
DT40 TDP1 no CPT = qHTS for Inhibitors of human tyrosyl-DNA phosphodiesterase 1 (TDP1): qHTS in cells in absence of CPT; DT40 Tdp1-/- hTDP1 cells, no CPT, ATP luminescence, 48 h; Potency, µM (highest dose often 46.2 µM), inactives show at the highest dose activity change, negative = growth inhibition, usual class: inhibitors; 15% of 420,000 active; further: nearly all actives have a fitted effect of over 55% in size
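Seeded 400 DT40-hTDP1 cells/well (vehicle DMSO, no 20 nM CPT); pinned compounds; ≥48 hr at 37 °C; CellTiter-Glo luminescence as viability measure.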
ELG1 DNA repair = qHTS screen for small molecules that inhibit ELG1-dependent DNA repair in human embryonic kidney (HEK293T) cells expressing luciferase-tagged ELG1; 2.3% of 330,000 active; HEK293T ELG1-luciferase reporter, luminescence, 16 h; DNA damage induced by 5-fluorouridine; Potency, µM (top dose mostly 46.1 µM), for inactives: top-dose activity change, negative = inhibition, hits mostly inhibitors; further: nearly all actives have a fitted effect of over 55% in size
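HEK293T cells expressing luciferase-tagged ELG1 (2,000/well) received 5-Fluorouridine plus compound or DMSO for 16 hr at 37 °C. Luciferase was read by ONE-Glo luminescence after 30 min at room temperature.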
RORg inh = qHTS for inhibitors of ROR gamma transcriptional activity | AID 2551, 2010 | Potency, µM (titrated, usually from 53.6 µM), inactives show at the top dose activity change, negative = inhibition, usual class: inhibitors | Drosophila S2 Gal4-RORgamma UAS-luciferase reporter, 20 h | Nuclear receptor ROR-gamma (Mus musculus), P51450 | 5.4% of 310,000 active; further: nearly all actives have a fitted effect of over 60% in size
Target sequence (P51450 whole entry, looked up, the tested form may be a part): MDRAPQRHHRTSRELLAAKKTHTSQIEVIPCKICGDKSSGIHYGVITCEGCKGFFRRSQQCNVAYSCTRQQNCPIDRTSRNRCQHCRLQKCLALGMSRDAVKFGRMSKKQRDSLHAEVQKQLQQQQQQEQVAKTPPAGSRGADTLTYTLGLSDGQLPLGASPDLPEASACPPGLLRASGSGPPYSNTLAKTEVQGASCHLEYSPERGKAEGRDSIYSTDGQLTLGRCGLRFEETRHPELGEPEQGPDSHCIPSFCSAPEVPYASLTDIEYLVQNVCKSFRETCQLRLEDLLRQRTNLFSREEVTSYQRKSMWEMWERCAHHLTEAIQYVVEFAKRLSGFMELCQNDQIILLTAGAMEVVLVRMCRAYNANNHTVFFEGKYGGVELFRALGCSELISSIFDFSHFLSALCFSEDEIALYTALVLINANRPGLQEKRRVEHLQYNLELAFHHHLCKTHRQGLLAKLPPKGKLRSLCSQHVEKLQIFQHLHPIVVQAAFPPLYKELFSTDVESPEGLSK
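Stably transfected Drosophila Schneider cells are the test system, with ROR gamma fused to Gal4 and luciferase under UAS control; luminescence is read after 20 hr of 700 uM copper sulfate induction at ambient temperature.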
DT40 TDP1 CPT = qHTS for Inhibitors of human tyrosyl-DNA phosphodiesterase 1 (TDP1): qHTS in cells in presence of CPT; Potency, µM (titrated, usually from 46.2 µM), for the others: at the top dose activity change, negative = growth inhibition, most hits filed as inhibitors; chicken DT40 Tdp1-/-;hTDP1 cells + 20 nM CPT, ATP luminescence, 48 h; 12% of 420,000 active; further: nearly all actives have a fitted effect of over 55% in size
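Chicken DT40 Tdp1-/- cells complemented with human TDP1, 400 cells/well, exposed to compounds plus 20 nM camptothecin for at least 48 h at 37 C; viability read as ATP content by CellTiter-Glo luminescence.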
Gal4-VP16 FLuc = VP16 counterscreen qHTS for inhibitors of ROR gamma transcriptional activity; Drosophila S2 Gal4-VP16 UAS-luciferase, luminescence, 20 h; 3.5% of 310,000 active; Potency, µM (series often up to 53.6 µM), for the others: at the top dose activity, negative = inhibition, hits mostly inhibitors; AID 2546, 2010;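 further: Gal4-VP16 expression switched on by copper sulfate through the metallothionein promoter; nearly all actives have a fitted effect of over 50% in size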
* hit, by the source's call; ? = inconclusive; nt = no result shown; [ ] = dose if it differs, or a comment. The call rests on the fitted dose curve; in most records, active means well fitted curve in the direction sought with a large enough effect; inconclusive means small, poorly fitted or top-dose-only effect, or another doubt; inactive means no such curve, though single readings can be large; an effect the other way counts as inactive or inconclusive. On the % scale 0 is the no-effect control and ±100 the full control effect; potency means the concentration at half of the fitted maximal effect.

SMILES	12-LOX inh	DT40 TDP1 no CPT	ELG1 DNA repair	RORg inh	DT40 TDP1 CPT	Gal4-VP16 FLuc
CCc1ccc(NC(=O)c2sc(-n3nc(C)c(Cc4ccc5c(c4)OCO5)c3C)nc2C)cc1	-12%	-20%	nt	nt	-3%	nt
CC(C)(C)c1nc(CN2CCCCC2)cc(CN2CCCCC2)c1O	0%	?	?	-11%	18µM*	-15%
CNC(=O)CCn1ncc2cc(OC3CCc4cccc(-c5cccnc5)c43)ccc21 (stereo not drawn)	-4%[176 µM]	nt	nt	nt	nt	nt
N#CCN(C(=O)c1ccccc1)C1CC1	56%	nt	nt	nt	nt	nt
COCOc1cccc(CN2CCC2(C)C(=O)Nc2ccc(C)cc2)c1 (stereo not drawn)	-4%	?	nt	nt	?	nt
CCc1c(C(=O)NNC(=S)NC2CCCCC2)csc1C	?	?	1%	1.1µM*	-23%	?
O=C1CCCN1CCC1CCN(C2CC(=O)N(c3ccc(F)cc3)C2=O)CC1 (stereo not drawn)	-5%	21µM*	nt	?	18µM*	?
COc1ccccc1CNC(=O)c1ccc2c(=O)n(CC3CCCO3)c(=S)[nH]c2c1 (stereo not drawn)	-12%	?	0%	-39%	?	-23%
Cc1ccc(-c2csc(NC(=O)CN3CC(C)OC(C)C3)n2)cc1 (stereo not drawn)	-1%	?	?	5%	?	-1%
O=C(O)c1ccc2nc(-c3ccccc3)c(-c3ccccc3)nc2c1	18%	16%	?	?	17%	-24%
N#Cc1ccc(Cl)cc1NC(=O)CNCc1cccs1	0%	2%	-5%	0%	9%	-16%
Cc1ccc(C(=O)NNc2nc3ccccc3nc2C(F)(F)F)cc1	102%	23µM*	-13%	?	?	-14%
CC1(C(=O)NC2CCCCCC2)CCN1C(=O)C1(c2ccccc2)CC1 (stereo not drawn)	-19%	18µM*	nt	nt	12µM*	nt
CC(=O)N1c2ccccc2C(C)=CC1(C)C	3%	-17%	6%	-1%	-18%	-12%
O=C(CSc1nc2ccccc2[nH]1)Nc1ccc(N2CCOCC2)cc1	419%	12µM*	4%	?	12µM*	18%
COc1cc(C)c(CN2CCC(Cc3ccccc3)CC2)cc1C	?	?	-9%	-14%	?	0%
COc1ccc(-c2nc(CNS(=O)(=O)c3ccc(C)cc3)cs2)cc1	-22%	?	nt	nt	?	nt
N#CC1=C(S)N(c2ccccc2)C(c2ccc(-c3cccc(Cl)c3)o2)NC1=O (stereo not drawn)	-9%	?	13%	13µM*	?	?
CC(=O)N/C(N)=N/c1nc2cc([N+](=O)[O-])ccc2o1	186%	-24%	?	-31%	0%	15%
CN1C(=O)C(CC(=O)NCc2noc(-c3c(F)cccc3F)n2)N(C)C1=O (stereo not drawn)	41%	nt	nt	nt	nt	nt
CCOC(=O)c1[nH]c2ccc(OC)cc2c1NC(=O)c1cccc(OC)c1	-29%	?	13µM*	-2%	23µM*	-1%
Cc1ccc(CS(=O)Cc2ccc(F)cc2Cl)cc1 (stereo not drawn)	-28%	nt	nt	nt	nt	nt
O=C(Cn1ncc(Cl)c(Cl)c1=O)N1CCOCC1	0%	13µM*	?	-11%	?	8%
COC(=O)c1c(C)oc2ccc(OC(=O)C(C)(C)C)cc12	-5%	nt	nt	nt	nt	nt
